Results from the supplement of paper PMC11732987, “Enantioselective OTUD7B fragment discovery through chemoproteomics screening and high-throughput optimisation” (Communications Chemistry, 2025).

Experiments:
Experiment in all cases: log2 ratio of Biotin-Ahx-Ub-VS probe labelling (fragment/DMSO); higher = less target engagement (more negative = stronger competition), active = hit call of the paper (q ≤ 0.05, log2 ratio ≤ -1)
Details in all cases: compound concentration: 200 uM; treatment time: 3 h
[1] = molecular target: T1, USP42 (UniProt Q9H9J4)
T1 sequence (whole entry): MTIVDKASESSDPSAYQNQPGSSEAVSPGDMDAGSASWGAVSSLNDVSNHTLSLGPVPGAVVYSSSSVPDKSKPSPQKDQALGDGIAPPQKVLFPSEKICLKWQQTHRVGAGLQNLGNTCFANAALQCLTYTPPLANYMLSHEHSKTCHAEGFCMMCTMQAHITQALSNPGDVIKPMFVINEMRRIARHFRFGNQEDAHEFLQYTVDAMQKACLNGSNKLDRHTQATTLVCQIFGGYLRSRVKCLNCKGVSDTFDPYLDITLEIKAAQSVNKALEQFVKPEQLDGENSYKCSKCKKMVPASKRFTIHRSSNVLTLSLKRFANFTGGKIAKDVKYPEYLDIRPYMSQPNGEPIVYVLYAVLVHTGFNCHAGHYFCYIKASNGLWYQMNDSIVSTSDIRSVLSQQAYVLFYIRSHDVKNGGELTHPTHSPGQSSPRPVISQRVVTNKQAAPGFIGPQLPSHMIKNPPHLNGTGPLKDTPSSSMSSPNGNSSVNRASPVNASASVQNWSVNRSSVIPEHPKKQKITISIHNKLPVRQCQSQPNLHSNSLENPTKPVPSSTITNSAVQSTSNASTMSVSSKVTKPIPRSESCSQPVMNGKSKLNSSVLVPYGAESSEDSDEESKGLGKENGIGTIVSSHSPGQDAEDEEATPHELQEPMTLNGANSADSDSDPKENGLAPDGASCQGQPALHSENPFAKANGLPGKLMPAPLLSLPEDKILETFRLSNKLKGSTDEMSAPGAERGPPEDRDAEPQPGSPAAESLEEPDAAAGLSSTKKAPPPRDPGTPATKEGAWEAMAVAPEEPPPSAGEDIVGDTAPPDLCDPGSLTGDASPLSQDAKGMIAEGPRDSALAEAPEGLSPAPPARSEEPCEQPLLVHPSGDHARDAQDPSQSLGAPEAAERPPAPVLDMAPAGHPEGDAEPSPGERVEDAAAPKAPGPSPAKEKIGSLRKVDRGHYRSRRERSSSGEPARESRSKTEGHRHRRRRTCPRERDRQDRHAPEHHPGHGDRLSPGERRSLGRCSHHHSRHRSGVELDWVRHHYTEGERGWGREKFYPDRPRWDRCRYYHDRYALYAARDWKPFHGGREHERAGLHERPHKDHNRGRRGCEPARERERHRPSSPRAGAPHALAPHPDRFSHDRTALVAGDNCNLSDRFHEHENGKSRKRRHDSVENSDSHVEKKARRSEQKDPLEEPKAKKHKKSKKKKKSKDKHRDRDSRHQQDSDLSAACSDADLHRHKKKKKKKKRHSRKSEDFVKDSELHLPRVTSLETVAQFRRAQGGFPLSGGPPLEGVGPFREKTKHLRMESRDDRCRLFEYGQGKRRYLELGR
In short: (§1)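 Labelling with Biotin-Ahx-Ub-VS (0.5 µM final, 1 h) followed a 3 h triplicate treatment of HEK293T lysate (495 µg per sample, Tris/CHAPS/IGEPAL buffer with protease inhibitors) with fragment at 200 µM or vehicle. Labelled DUBs were NeutrAvidin-enriched, digested with LysC and trypsin, and run by diaPASEF LC-MS/MS. The values, average log2 fragment/vehicle ratios by unpaired t-test, come from global-median-normalised Spectronaut label-free quantities. Proteins with ≥2 unique peptides were used.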

[2] = molecular target: USP46 (UniProt P62068)
In short: as §1

[3] = molecular target: T2, USP47 (UniProt Q96K76)
T2 sequence (whole entry): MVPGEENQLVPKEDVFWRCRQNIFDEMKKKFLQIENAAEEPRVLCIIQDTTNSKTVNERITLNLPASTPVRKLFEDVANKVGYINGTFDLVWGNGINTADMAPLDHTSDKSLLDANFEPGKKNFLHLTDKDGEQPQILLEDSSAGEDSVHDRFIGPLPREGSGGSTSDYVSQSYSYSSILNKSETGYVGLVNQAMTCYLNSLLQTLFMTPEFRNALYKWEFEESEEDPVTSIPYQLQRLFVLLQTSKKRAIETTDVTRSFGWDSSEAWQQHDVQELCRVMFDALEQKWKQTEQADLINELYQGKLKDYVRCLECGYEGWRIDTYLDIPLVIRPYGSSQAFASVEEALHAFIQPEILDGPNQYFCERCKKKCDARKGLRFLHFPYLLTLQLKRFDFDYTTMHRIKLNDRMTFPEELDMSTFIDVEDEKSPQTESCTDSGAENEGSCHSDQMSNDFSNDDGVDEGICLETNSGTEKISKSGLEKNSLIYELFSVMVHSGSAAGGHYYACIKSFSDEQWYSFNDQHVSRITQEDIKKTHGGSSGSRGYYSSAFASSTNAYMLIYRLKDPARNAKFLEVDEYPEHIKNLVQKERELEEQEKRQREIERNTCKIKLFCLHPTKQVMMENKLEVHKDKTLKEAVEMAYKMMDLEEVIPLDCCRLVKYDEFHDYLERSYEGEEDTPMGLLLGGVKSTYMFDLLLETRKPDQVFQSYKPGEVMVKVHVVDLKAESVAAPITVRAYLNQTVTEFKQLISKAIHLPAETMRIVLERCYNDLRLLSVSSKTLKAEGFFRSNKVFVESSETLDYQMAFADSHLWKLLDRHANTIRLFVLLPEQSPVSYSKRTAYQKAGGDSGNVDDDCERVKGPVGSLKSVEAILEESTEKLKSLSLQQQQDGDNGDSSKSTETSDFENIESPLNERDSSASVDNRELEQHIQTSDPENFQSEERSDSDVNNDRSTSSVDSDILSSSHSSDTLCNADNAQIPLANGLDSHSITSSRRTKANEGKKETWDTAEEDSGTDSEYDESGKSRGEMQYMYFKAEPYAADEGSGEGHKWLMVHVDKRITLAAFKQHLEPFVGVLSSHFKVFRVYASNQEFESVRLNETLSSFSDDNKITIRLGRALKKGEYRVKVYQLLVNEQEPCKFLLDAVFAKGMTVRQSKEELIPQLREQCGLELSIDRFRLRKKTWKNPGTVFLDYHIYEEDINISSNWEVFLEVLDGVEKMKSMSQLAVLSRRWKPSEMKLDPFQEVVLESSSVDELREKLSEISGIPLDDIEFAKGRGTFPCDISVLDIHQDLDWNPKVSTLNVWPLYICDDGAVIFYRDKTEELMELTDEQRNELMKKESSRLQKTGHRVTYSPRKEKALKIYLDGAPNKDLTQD
In short: as §1

[4] = molecular target: T3, USP48 (UniProt Q86UV5)
T3 sequence (whole entry): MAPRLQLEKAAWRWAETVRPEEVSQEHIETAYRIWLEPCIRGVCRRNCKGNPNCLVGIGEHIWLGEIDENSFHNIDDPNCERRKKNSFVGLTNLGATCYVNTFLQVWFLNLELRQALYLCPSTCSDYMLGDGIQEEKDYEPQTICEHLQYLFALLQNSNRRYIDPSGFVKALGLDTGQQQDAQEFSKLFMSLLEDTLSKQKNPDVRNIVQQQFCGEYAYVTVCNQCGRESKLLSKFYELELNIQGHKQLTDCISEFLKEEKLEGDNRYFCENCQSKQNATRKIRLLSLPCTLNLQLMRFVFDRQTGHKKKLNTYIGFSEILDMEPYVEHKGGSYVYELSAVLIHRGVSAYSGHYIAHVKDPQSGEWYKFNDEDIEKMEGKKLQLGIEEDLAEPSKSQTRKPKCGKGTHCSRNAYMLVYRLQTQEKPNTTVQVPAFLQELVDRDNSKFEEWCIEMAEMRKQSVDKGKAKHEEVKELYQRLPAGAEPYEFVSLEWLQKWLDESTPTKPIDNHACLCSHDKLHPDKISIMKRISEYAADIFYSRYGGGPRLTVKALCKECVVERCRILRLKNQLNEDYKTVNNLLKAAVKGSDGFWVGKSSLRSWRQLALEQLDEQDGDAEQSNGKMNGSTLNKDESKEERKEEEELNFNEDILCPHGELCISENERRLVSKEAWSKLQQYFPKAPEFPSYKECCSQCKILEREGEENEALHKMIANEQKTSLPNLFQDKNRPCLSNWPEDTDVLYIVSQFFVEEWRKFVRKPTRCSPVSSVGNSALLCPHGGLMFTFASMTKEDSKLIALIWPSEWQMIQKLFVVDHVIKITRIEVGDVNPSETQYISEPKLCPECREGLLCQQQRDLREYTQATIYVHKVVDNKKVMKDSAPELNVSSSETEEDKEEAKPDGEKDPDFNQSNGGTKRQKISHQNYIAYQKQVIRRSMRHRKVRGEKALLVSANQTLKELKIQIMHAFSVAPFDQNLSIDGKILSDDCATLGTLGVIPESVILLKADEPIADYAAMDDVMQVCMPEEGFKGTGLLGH
In short: as §1

[5] = molecular target: T4, USP5 (UniProt P45974)
T4 sequence (whole entry): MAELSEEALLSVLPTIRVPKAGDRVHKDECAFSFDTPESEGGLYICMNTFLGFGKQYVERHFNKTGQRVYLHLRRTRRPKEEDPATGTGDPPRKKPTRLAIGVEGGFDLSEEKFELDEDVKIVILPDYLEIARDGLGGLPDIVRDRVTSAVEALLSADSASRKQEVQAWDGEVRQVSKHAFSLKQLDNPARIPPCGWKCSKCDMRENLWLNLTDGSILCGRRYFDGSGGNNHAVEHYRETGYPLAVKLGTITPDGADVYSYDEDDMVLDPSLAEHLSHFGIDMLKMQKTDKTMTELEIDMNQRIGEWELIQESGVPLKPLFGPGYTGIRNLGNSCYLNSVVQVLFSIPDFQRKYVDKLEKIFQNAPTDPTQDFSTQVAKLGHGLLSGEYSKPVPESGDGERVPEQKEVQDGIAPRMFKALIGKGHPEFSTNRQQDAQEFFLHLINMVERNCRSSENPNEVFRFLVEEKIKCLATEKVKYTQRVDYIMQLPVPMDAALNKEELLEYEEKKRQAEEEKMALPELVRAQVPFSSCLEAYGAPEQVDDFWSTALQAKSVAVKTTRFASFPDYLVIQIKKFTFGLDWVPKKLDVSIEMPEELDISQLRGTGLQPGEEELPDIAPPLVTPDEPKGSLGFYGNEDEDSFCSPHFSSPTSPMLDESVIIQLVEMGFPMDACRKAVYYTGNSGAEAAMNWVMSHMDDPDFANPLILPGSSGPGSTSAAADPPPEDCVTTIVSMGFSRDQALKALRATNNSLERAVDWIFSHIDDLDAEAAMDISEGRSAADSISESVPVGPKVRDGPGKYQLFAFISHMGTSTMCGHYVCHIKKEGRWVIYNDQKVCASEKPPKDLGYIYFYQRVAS
In short: as §1

[6] = molecular target: USP54 (UniProt Q70EL1)
In short: as §1

[7] = molecular target: USP7 (UniProt Q93009)
In short: as §1

[8] = molecular target: T5, USP8 (UniProt P40818)
T5 sequence (whole entry): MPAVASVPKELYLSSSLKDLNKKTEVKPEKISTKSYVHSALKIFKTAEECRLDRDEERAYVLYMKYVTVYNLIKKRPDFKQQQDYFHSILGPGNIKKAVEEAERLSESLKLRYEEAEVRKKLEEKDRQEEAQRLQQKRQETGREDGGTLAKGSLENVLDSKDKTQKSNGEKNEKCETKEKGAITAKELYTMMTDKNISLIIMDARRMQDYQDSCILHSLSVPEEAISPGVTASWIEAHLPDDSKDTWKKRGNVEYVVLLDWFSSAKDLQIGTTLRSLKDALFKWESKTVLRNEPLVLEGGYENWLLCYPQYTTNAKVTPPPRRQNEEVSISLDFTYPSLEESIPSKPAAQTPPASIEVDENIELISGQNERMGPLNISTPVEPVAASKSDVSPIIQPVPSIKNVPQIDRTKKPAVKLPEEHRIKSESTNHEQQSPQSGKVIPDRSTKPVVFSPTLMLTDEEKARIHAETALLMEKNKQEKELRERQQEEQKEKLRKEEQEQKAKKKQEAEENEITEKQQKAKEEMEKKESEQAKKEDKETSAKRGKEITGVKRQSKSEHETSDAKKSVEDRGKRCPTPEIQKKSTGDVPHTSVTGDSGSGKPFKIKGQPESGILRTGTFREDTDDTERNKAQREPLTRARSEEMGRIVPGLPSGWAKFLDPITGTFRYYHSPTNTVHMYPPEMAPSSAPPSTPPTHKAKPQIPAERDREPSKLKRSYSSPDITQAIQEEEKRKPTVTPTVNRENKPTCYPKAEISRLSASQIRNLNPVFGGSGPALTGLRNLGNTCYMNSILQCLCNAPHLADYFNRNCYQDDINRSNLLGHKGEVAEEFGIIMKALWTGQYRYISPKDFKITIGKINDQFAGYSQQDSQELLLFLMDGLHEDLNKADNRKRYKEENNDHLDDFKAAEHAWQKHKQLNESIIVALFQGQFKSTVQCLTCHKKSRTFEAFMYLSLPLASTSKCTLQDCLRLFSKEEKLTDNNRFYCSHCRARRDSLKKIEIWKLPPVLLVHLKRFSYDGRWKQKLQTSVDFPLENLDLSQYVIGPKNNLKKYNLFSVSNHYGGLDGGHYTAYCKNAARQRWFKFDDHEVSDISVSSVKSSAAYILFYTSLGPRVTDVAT
In short: as §1

[9] = molecular target: USP9X (UniProt Q93008)
In short: as §1

[10] = molecular target: UniProt O00487
In short: as §1

Measured: log2 ratio of Biotin-Ahx-Ub-VS probe labelling

Sequence of USP7 (Q93009 whole entry, looked up): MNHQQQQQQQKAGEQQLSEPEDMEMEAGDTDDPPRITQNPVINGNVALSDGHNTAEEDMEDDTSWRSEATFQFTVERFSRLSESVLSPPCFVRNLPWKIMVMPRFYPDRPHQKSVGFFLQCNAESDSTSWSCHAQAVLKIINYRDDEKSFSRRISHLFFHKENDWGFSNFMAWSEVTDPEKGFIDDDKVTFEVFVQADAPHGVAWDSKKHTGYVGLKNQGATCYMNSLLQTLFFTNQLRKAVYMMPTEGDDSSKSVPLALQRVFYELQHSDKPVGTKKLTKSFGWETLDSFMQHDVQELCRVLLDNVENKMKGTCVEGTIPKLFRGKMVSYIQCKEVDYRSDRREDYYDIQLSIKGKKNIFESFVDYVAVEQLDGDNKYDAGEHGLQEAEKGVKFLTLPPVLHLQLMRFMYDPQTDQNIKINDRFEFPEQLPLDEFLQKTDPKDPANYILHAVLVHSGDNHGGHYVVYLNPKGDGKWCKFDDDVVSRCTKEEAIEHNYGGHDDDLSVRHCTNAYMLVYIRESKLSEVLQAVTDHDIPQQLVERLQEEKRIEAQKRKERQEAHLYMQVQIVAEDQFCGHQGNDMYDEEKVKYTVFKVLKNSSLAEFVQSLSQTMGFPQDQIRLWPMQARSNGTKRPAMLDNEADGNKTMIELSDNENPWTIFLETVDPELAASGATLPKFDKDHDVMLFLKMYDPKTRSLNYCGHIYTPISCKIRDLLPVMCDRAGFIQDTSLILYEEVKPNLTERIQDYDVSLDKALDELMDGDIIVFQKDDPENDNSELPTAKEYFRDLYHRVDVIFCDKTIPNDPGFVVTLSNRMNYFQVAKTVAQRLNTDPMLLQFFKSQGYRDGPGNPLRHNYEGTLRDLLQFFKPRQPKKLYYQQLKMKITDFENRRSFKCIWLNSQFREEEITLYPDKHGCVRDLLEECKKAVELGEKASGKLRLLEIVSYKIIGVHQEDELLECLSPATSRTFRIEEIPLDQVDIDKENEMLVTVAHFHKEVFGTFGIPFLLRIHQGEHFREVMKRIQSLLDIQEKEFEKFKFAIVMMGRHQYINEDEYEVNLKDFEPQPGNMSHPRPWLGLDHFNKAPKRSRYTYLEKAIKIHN
Sequence of USP54 (Q70EL1 whole entry): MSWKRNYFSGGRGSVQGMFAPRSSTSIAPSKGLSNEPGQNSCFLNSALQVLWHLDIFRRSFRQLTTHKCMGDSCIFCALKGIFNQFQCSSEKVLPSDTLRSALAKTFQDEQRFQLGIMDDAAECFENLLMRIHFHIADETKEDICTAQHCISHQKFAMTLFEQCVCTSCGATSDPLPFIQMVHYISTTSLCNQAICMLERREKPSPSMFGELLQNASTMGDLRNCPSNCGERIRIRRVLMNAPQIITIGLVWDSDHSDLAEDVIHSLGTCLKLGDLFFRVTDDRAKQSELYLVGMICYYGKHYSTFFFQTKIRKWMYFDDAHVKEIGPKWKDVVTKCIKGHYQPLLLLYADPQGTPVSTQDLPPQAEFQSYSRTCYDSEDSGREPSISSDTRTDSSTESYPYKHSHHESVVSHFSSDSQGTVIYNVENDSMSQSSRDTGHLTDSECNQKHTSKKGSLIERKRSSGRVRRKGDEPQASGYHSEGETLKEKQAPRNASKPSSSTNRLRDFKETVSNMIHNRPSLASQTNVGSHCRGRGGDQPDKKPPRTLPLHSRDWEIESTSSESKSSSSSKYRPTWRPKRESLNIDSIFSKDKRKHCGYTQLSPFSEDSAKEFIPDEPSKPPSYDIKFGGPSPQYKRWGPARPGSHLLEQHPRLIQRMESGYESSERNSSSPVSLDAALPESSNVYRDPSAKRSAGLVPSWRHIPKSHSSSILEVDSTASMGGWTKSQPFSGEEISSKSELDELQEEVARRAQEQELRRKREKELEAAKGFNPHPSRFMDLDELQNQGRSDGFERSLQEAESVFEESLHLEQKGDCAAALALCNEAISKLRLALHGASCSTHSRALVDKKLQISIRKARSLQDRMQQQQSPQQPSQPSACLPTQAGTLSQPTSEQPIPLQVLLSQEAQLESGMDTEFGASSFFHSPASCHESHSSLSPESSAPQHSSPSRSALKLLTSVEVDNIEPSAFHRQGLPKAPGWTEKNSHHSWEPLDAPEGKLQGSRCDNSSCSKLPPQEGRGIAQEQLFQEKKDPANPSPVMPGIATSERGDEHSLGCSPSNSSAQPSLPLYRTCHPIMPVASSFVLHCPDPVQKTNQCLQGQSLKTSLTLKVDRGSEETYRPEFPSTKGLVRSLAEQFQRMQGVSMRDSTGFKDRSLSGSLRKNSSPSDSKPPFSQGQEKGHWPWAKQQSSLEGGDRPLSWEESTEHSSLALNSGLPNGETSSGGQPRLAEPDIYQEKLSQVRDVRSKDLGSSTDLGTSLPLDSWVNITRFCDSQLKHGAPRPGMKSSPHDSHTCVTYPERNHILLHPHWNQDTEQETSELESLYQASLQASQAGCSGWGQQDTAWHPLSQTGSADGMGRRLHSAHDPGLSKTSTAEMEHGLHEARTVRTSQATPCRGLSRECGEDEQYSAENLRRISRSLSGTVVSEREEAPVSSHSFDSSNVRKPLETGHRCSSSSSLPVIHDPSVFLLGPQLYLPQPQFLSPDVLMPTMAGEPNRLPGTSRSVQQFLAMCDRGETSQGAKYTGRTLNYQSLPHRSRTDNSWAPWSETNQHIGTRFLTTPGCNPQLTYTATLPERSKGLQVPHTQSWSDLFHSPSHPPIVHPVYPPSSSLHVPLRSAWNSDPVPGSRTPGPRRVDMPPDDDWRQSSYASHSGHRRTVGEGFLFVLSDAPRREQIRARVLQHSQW
Sequence of USP46 (P62068 whole entry): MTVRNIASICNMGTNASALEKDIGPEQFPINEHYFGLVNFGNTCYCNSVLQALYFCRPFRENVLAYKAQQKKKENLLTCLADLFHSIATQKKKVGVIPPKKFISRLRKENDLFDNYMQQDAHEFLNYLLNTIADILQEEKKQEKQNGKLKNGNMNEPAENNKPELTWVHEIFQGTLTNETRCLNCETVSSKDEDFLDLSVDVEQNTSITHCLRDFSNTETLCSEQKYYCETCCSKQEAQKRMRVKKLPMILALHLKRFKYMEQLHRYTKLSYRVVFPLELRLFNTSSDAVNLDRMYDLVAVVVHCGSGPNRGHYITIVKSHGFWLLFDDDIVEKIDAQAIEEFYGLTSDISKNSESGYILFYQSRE
Sequence of UniProt O00487 (O00487 whole entry): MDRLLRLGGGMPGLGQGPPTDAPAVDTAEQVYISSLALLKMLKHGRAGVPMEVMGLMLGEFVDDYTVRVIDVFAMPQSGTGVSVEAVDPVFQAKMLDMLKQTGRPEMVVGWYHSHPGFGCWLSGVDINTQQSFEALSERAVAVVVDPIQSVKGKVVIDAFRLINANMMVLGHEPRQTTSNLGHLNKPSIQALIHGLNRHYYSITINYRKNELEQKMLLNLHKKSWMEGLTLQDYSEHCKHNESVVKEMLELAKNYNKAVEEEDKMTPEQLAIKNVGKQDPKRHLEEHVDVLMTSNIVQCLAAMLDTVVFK

O=C(CCl)N1CCOCCC1c1ccccc1 (stereo not given)
inactive: [1] 0.345 | [2] -0.0581 | [3] -0.596 | [4] 0.0099 | [5] 0.135 | [6] 0.504 | [7] -0.526 | [8] -0.109 | [9] -0.168 | [10] -0.00106
